Many of the other results were omitted from the sample, so hits are more common in it than they were.
Methyltransferases – Primary Screen for Target Class Profiling of Small Molecule Inhibitors of Methyltransferases; purified enzyme, MTase-Glo SAH luminescence; hits give low values; calls only at 40 µM; actives 3.9% (n = 25,000); AID 1745853, 2022; call rule not given here
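Each enzyme was assayed with SAM and its substrate. SAH formation detected by MTase-Glo luminescence; single-point 40 uM screen[…].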
MTase-Glo ctr – detection enzyme interference, methyltransferase counter-screen. MTase-Glo coupled enzymes, SAH conversion luminescence, no MTase. Potency, µM (doses to about 57.3 µM), without a hit: top-dose activity change, negative = inhibition, usual class: inhibitors. actives 6% (n = 180). shares compounds with Methyltransferases; active means well fitted inhibition curve with a large enough effect; inconclusive means small, poorly fitted or top-dose-only effect; further: potency means the concentration at half of the fitted maximal effect
Active calls of the source: *; [ ] = another dose, or the depositor's remark. On the % scale 0 is the no-effect control and ±100 the full control effect.

c1ccc2c(N3CCNCC3)cccc2c1 was read as Methyltransferases active.
C=C[C@H]1[C@H](O[C@@H]2O[C@H](CO)[C@@H](O)[C@H](O)[C@H]2O)OC=C2C(=O)OCC[C@H]21 was read as Methyltransferases inactive.
`COc1ccc(-c2cc3c(cn2)CN(C)CCN3)cn1` gave Methyltransferases active and MTase-Glo ctr -2%[114 µM].
Screening O=C(Nc1cc(F)ccc1F)N1Cc2ccccc2-n2cccc2C1c1ccccc1 (stereo not given) returned Methyltransferases inactive.
`COc1cc(NC(=O)N2Cc3ccccc3-n3cccc3C2c2ccc(F)cc2)cc(OC)c1` (stereo not given) gave Methyltransferases inactive.
`CCC1c2cccn2-c2ccccc2CN1C(=O)Nc1cc(C)cc(C)c1` (stereo not given) gave Methyltransferases inactive.
`COC(=O)CCNC(=O)N1Cc2ccccc2-n2cccc2C1c1cccc(Cl)c1` (stereo not given) gave Methyltransferases inactive.
For CCOc1ccc(C2c3cccn3-c3ccccc3CN2C(=O)Nc2cccc(Cl)c2)cc1 (stereo not given) the results were Methyltransferases inactive.
For CCc1ccc(C2c3cccn3-c3ccccc3CN2C(=O)Nc2cc(C)ccc2OC)cc1 (stereo not given) the results were Methyltransferases inactive.
`COCCCNC(=O)N1Cc2ccccc2-n2cccc2C1c1cccc(Cl)c1` (stereo not given) gave Methyltransferases inactive.
`CNCCc1c[nH]c2ccc(O)cc12` gave Methyltransferases inactive.
COc1ccc(NC(=O)N2Cc3ccccc3-n3cccc3C2c2cccs2)c(OC)c1 (stereo not given) was read as Methyltransferases inactive.
`[Cl-].[Cl][Pt].[NH2-].[NH2-].c1ccncc1` gave Methyltransferases active.
For CC(=O)NC[C@H]1C[C@@H]2CCN1C[C@@H]2c1cc(-c2ccc3ccccc3c2)nn1C the results were Methyltransferases active and MTase-Glo ctr inconclusive.
For COc1ccc(C2c3cccn3-c3ccccc3CN2C(=O)Nc2cccc(Cl)c2C)cc1OC (stereo not given) the results were Methyltransferases inactive.
CCCN1CCO[C@@H]2c3cc(O)ccc3OC[C@H]21 was read as Methyltransferases inactive.
Screening Cc1ccc(NC(=O)N2Cc3ccccc3-n3cccc3C2c2ccccc2)cc1F (stereo not given) returned Methyltransferases inactive.
CC1CCN(CC2CCCCCN2C(=O)Cc2ccccc2)CC1 (stereo not given) was read as Methyltransferases inactive.
For COC1CC(O[C@H]2CC[C@]3(C=O)C4CC[C@]5(C)[C@@H](C6=CC(=O)OC6)CC[C@]5(O)[C@@H]4CC[C@@H]3C2)OC(C)C1O[C@@H]1O[C@H](CO)[C@@H](O[C@@H]2O[C@H](CO)[C@@H](O)[C@H](O)[C@H]2O)[C@H](O)[C@H]1O (stereo not given in full) the results were Methyltransferases inactive.
`Cc1cc(NC(=O)N2Cc3ccccc3-n3cccc3C2c2cccs2)ccc1Br` (stereo not given) gave Methyltransferases inactive.
For CNC1CCc2ccccc21 (stereo not given) the results were Methyltransferases active and MTase-Glo ctr -2%[114 µM].
For CCOc1ccc(C2c3cccn3-c3ccccc3CN2C(=O)NCc2cccc(OC)c2)cc1 (stereo not given) the results were Methyltransferases inactive.
For CCc1ccc(C2c3cccn3-c3ccccc3CN2C(=O)Nc2ccccc2)cc1 (stereo not given) the results were Methyltransferases inactive.
Cc1ccc(C)c(NC(=O)N2Cc3ccccc3-n3cccc3C2C)c1 (stereo not given) was read as Methyltransferases inactive.
CCC1c2cccn2-c2ccccc2CN1C(=O)Nc1ccc(Br)c(C)c1 (stereo not given) was read as Methyltransferases inactive.
CCCN(CCC)C1CCc2cccc(O)c2C1 (stereo not given) was read as Methyltransferases inactive.
For Cn1nc(-c2ccc3ccccc3c2)cc1[C@H]1CN2CC[C@H]1C[C@@H]2CNC(=O)c1ccco1 the results were Methyltransferases inactive.
`COc1cccc(NC(=O)N2Cc3ccccc3-n3cccc3C2c2ccccc2Cl)c1` (stereo not given) gave Methyltransferases inactive.
CCC1c2cccn2-c2ccccc2CN1C(=O)NCCCOC (stereo not given) was read as Methyltransferases inactive.
For Cc1ccc(CNC(=O)N2Cc3ccccc3-n3cccc3C2c2ccccc2C)cc1 (stereo not given) the results were Methyltransferases inactive.
COC(=O)[C@]12CCCC(C)(C)C1CCc1cc(C(C)C)c(O)c(O)c12 (stereo not given in full) was read as Methyltransferases inactive.
CCOC(=O)c1cccc(NC(=O)N2Cc3ccccc3-n3cccc3C2c2ccccc2C)c1 (stereo not given) was read as Methyltransferases inactive.
`CC12CCC3C(C1)c1c(cc(O)c(C(=O)c4ccccc4)c1OC3(C)C)O2` (stereo not given) gave Methyltransferases inactive.
